Results as given in PubChem BioAssay (NCI).
About 83,000 compounds went through this panel and 20% of them were active in at least one assay; those are over-represented in the sample as a whole.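 The endpoint reported here, percent growth, reads 100 for growth as untreated, 0 for no net growth and -100 for all cells dead.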 A number with no mark means an inactive call. Activity calls are given as the source filed them. The calls were made as follows: active = growth percent below 10; inactive = the rest.

How the values were obtained:
Test in all cases: NCI-60 one-dose screen, 48 h (100 = growth as untreated, 0 = no growth, -100 = all killed)
Details in all cases: 10 µM unless noted
[1] = tested on: T-47D breast
[2] = tested on: BT-549 breast
[3] = tested on: MDA-MB-435 melanoma
[4] = tested on: SW-620 colon
[5] = tested on: MCF7 breast
[6] = tested on: HCT-116 colon
[7] = tested on: HCC-2998 colon
[8] = tested on: KM12 colon

Structure (SMILES)	growth [1]	growth [2]	growth [3]	growth [4]	growth [5]	growth [6]	growth [7]	growth [8]
Clc1cccc(/C=N/Nc2nc(N/N=C/c3cccc(Cl)c3)nc(N3CCOCC3)n2)c1	68.5%	92.7%	49.3%	18.1%	43%	22.8%	59%	30.2%
O=C(CCCCCCN1CC(=O)N2[C@@H](c3ccc(Cl)s3)c3[nH]c4ccccc4c3C[C@H]2C1=O)NO	27.5%	85.7%	23.9%	33.2%	14.7%	13%	37.6%	71.9%
Fc1cccc(Cl)c1/C=N/Nc1nc(N/N=C/c2c(F)cccc2Cl)nc(N2CCCCC2)n1	11%	68.4%	3.75% (active)	17.2%	3.1% (active)	19.5%	24.4%	10.8%
Cc1ccc(-c2nc(SCC(=O)c3ccccc3)nc(Nc3ccc(S(N)(=O)=O)cc3)c2C#N)cc1	83.9%	73.8%	47%	83.8%	65.1%	35.9%	106%	72.8%
CCOC(=O)c1cccc(NC2=C(Cl)C(=O)C(C)=C(C)C2=O)c1	-37.5% (active)	131%	104%	100%	84.7%	84.9%	111%	89.6%
CC1(C)CC[C@]2(C(=O)NCCCCCCN(CCCN)CCCN)CC[C@]3(C)C(=CC[C@@H]4[C@@]5(C)CC[C@H](O)C(C)(C)[C@@H]5CC[C@]43C)[C@@H]2C1	98.6%	102%	105%	107%	93.4%	99.2%	103%	102%
O=C(CCCCCCNC(=O)C(O)(O)C(F)(F)F)Nc1ccc(-c2ccccc2)cc1	11.5%	14.8%	7.66% (active)	2.53% (active)	9.59% (active)	4.14% (active)	-0.948% (active)	8.38% (active)
O=C1[C@@H]2Cc3c([nH]c4ccccc34)[C@@H](c3ccc(Cl)cc3)N2C(=O)CN1C1CCN(Cc2ccccc2)CC1	81.7%	77.6%	64.2%	65.9%	19%	9.43% (active)	43.9%	50.4%
CN(C)CCCOc1ccc(C(=C(c2ccccc2)C2CCCC2)c2ccc(OCCCN(C)C)cc2)cc1	-76.6% (active)	-83.3% (active)	-62.8% (active)	-34.2% (active)	-65.8% (active)	-44.7% (active)	-83.9% (active)	-96.9% (active)
N#Cc1c(-c2ccc(F)cc2)cc(-c2c[nH]c3ccccc23)nc1-c1c[nH]c2ccccc12	89.9%	109%	107%	107%	89.3%	105%	109%	101%
CN1CCN(c2ccc(Nc3nc(NCCNC(=O)c4ccccc4)c4sccc4n3)cc2)CC1	18.1%	58.8%	59.3%	49.1%	25.7%	0.236% (active)	84%	59.6%
Cc1ccc2c(n1)C(=O)C(Cl)=C(Nc1ccccc1C(=O)OC(C)(C)C)C2=O	-25.2% (active)	38.6%	84.7%	-28.3% (active)	-60.1% (active)	-84.6% (active)	92.3%	99.1%
Cn1cc(-c2nnc(N)nc2-c2c[nH]c3ccc(F)cc23)c2cc(Br)ccc21	29.4%	11.1%	3.84% (active)	20.4%	12.3%	14.9%	53.6%	22.5%
C=C(C)[C@@H]1CC[C@]2(C(=O)N3CCN(C)CC3)CC[C@]3(C)[C@H](CC[C@@H]4[C@@]5(C)CC[C@H](OP(=O)(OCC)OCC)C(C)(C)[C@@H]5CC[C@]43C)[C@@H]12	87.8%	93.9%	94.2%	82%	68.9%	24%	94.4%	94.4%
CN(C)c1ccc(/C=N/Nc2nc(N/N=C/c3ccc(N(C)C)cc3)nc(N3CCCCC3)n2)cc1	46%	111%	60.4%	64.2%	31.1%	14.9%	103%	93%
